# The list is not random: actives were taken first. Their share in the collection is about 1.1%.
# MOR-DOR ag-1 – agonists of OPRM1-OPRD1 heterodimerization, primary screen, cell-based, luminescence; Mu-type opioid receptor (Homo sapiens) + Delta-type opioid receptor (Homo sapiens), …; cells; activation, % at 9.3 µM; 340,000 compounds, 0.3% hits; AID 504326, 2011;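 further: 0% = vehicle-treated cells and 100% = reference agonist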
# HTR5A ag ctr – HTR5A agonists in luminescence cell assay, primary screen, counter-screen for OPRM1-OPRD1 heterodimer agonist project, full-deck HTS; 5-hydroxytryptamine receptor 5A (Homo sapiens), P47898; cell-based; activation, % at 9.3 µM; 340,000 compounds, 0.61% hits; AID 504692, 2011; in the data active means activation mostly above about 9.5%, no sharp cut-off; inactive means mostly below about 7.6%;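 further: 0% = cells with vehicle only and 100% = reference agonist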
# Target sequence (P47898 whole entry, looked up): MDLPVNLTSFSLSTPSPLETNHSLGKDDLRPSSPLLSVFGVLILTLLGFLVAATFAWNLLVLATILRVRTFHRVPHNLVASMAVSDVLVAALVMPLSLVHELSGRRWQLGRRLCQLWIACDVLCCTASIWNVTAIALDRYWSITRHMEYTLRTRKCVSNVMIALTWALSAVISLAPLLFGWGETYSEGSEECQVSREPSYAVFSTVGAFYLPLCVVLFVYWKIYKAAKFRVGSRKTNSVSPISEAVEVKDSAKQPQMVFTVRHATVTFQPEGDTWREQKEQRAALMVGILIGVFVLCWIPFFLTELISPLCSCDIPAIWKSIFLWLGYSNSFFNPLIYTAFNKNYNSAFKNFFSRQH
# OPRM1-OPRD1 inv – inverse agonists of MOR-DOR heterodimerization, primary screen, cell-based, luminescence | Mu-type opioid receptor (Homo sapiens) + Delta-type opioid receptor (Homo sapiens), … | cell-based MOR-DOR heterodimer luminescence, inverse agonism | inhibition, % at 9.3 µM | 340,000 compounds, 0.21% hits; in the data active means inhibition above about 22%, passing the limit was not always enough;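 further: 0% = cells with DMSO and 100% = wells without cells with DMSO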
# HTR5A inv ag – HTR5A inverse agonists in luminescence cell assay, primary screen, counter-screen for OPRM1-OPRD1 heterodimer inverse agonist project, full-deck HTS. 340,000 compounds, 0.083% hits. HTR5A cell line, inverse agonism. inhibition, % at 9.3 µM. AID 504634, 2011. 5-hydroxytryptamine receptor 5A (Homo sapiens), P47898; in the data active means inhibition mostly above about 23%, no sharp cut-off; inactive means mostly below about 18%;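 further: 0% = cells with DMSO and 100% = no-cell wells with DMSO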
# MOR-DOR ag-2 – OPRM1-OPRD1 heterodimerization promoters, counter-screen for HTR5A agonist project, cell-based, luminescence | shares compounds with HTR5A ag ctr | activation, % at 9.3 µM | U2OS counter-screen cells, complementation luminescence, 3 h | 800 compounds, 13% hits
# HTR5A ag conf – HTR5A agonists, retest of hits, confirmation, cell-based, luminescence | 800 compounds, 17% hits | AID 504915, 2011 | HTR5A agonist cell assay | shares compounds with HTR5A ag ctr | activation, % at 9.3 µM; in the data active means activation above about 17%;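 further: 0% = cells with vehicle only and 100% = full reference agonist response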
# * = called active by the depositor; x = no result shown; ! = not active in a repeat. Unless noted, no stated cut-off is given here; in the data, active means activation above about 18%; inactive means the rest.
SMILES,MOR-DOR ag-1,HTR5A ag ctr,OPRM1-OPRD1 inv,HTR5A inv ag,MOR-DOR ag-2,HTR5A ag conf
O=C1c2cc([N+](=O)[O-])ccc2-c2cc(Br)c(N=C(NO)C(F)(F)F)cc21,6,21*,-27,-81,19*,0
Cc1ccc(C)c(S(=O)(=O)NCc2ccncc2)c1,-1,15*,3,0,4,2
CCOCC(=O)Nc1nc2ccc(OCC)cc2s1,-3,-2,16,-1,x,x
CC(C)C[C@H](NC(=O)N1CC(=O)Nc2ccccc21)C(=O)N[C@@H](Cc1c[nH]c2ccccc12)C(=O)O,-3,40*,16,-1,0,-2
CCCCCCCCCCn1c2c(c(=N)c3c1CCC3)CCC2,4,35*,-23,-51,10,13
COc1ccccc1-c1ccc(SCc2ccc(C)cc2)nn1,0,-1,-2,3,x,x
O=C(COC(=O)c1cccnc1Cl)Nc1ccccc1OC(F)F,-2,1,13,-2,x,x
Cc1ccc(OCC(=O)Nc2cccc(S(=O)(=O)N3CCOCC3)c2)c([N+](=O)[O-])n1,1,7,-6,-3,x,x
Cc1cc(C(C)(C)C)c(O)c(C)c1CC1=NCCN1,-1,84*,6,-232,0,86*
CN(C)c1ccc(S(=O)(=O)c2ccc(Cl)cc2)cc1,5,16*,-29,24,2,2
CC(C)C[C@H]1C(=O)N2CCC[C@H]2[C@]2(O)O[C@](NC(=O)C3C=C4c5cccc6[nH]c(Br)c(c56)C[C@H]4N(C)C3)(C(C)C)C(=O)N12 (some centres not stated),4,8,-24,-30,x,x
O=c1[nH]cnc(O)c1C(c1ccc2c(c1)OCO2)c1c(O)nc[nH]c1=O,-2,17*,8,-3,0,2
C=CCc1c(C)[nH]c(=S)c(C#N)c1C,-3,7,13,1,x,x
CCC(C)NC(=O)CN(c1cc(Cl)cc(Cl)c1)S(C)(=O)=O (configuration not stated),-1,-6,6,14,x,x
CC1(C)Cc2cccc(OCC(=O)OCc3nnc(-c4ccc([N+](=O)[O-])cc4)o3)c2O1,-1,0,5,-4,x,x
COc1cc(C2NC(=S)NC3=C2C(=O)CCC3)ccc1O (configuration not stated),0,-3,3,9,x,x
COC(=O)c1sccc1NC(=O)Cn1nnc(-c2ccccc2C)n1,1,-2,-3,5,x,x
COC(=O)C1=C(C)N(Cc2ccccc2)C(=NCc2cc(OC)c(OC)c(OC)c2)N[C@H]1c1ccc(Br)cc1,2,14*,-13,-12,-1,0
CCS(=O)(=O)N1Cc2ccccc2CC1C(=O)Nc1ccc(OC)c(OC)c1 (configuration not stated),-1,15*,6,1,1,5
OC1(c2ccc(F)cc2)CN(c2ccccc2)C2=[N+]1CCS2 (configuration not stated),-3,0,13,-9,x,x
Clc1ccc(-c2nnc(CSc3nnc(-c4cccs4)n3Cc3ccccc3)o2)cc1,2,1,-11,-3,x,x
COc1ccccc1N1CCN(C(=O)c2cccc(C(=O)N3CCN(c4ccccc4OC)CC3)c2)CC1,0,15*,0,-36,4,-4
CCOc1ccc(NC(=O)CSc2nc3c([nH]c4ccccc43)c(=O)n2C)cc1,-1,-5,6,16,x,x
Cc1ccc2cc(NC(=O)c3cccc(F)c3)ccc2n1,0,5,1,-31,x,x
COc1cccc(S(=O)(=O)NCc2ccc(C(=O)Nc3cccc(Cl)c3)cc2)c1,6,19*,-27,-46,-3,-1
CN(C)Cc1nc2ccccc2c(=O)n1Cc1nc(-c2cc3ccccc3o2)cs1,8,17*,-41,-49,6,5
O=C1/C(=C/c2cccc(O)c2)SC(=S)N1CC1CCCO1 (configuration not stated),8,-2,-44,7,x,x

# Source: PubChem BioAssay
